rCAG RNA binder: binders of r(CAG) RNA repeats, primary screen, biochemical, fluorescence | r(CAG) RNA repeat, TO-PRO-1 dye displacement fluorescence | inhibition, % at 3 µM | 370,000 compounds, 1.3% hits | AID 651821, 2012;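 active = inhibition above the plate cutoff, the mean of all test compounds on that plate plus 3 SD, cut at about 35% in these data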;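 also: 0% = DMSO alone and 100% = 100 µM mitoxantrone as full dye displacement; higher means more dye released from RNA so lower well fluorescence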
KLK7 zymogen act: proKLK7 zymogen activators, primary screen, biochemical, fluorescence intensity; Kallikrein-7 (Homo sapiens), P49862; purified proKLK7, EDANS-DABCYL substrate fluorescence; 100% is mature enzyme control, 0% vehicle; activation, % at 7 µM; 370,000 compounds, 0.9% hits; AID 652039, 2013;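 active = activation above the mean of all tested compounds plus 3 SD, computed per campaign excluding outliers beyond control limits, cut at about 13% in these data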
AHR act: AHR activators, primary screen, cell-based, luminescence, luciferase reporter, human; Aryl hydrocarbon receptor (Homo sapiens), P35869; AHR-responsive luciferase reporter cells; activation, % at 5 µM; 320,000 compounds, 2.5% hits; AID 2796, 2010; in the data active = activation above about 47%;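 also: 0% = vehicle wells and 100% = reference agonist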
ADAM10 inh: human ADAM10 inhibitors, primary screen, biochemical, QFRET, HTS. recombinant ADAM10, EDANS/DABCYL FRET peptide cleavage, 3 h. Disintegrin and metalloproteinase domain-containing protein 10 (Homo sapiens), O14672. 370,000 compounds, 0.62% hits. inhibition, % at 7 µM;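 active = inhibition above a per-campaign cutoff equal to the mean of compounds falling between control-based bounds plus 3 SD, cut at about 20% in these data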;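 also: 0% = DMSO wells while the 100% control is not disclosed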
ADAM17 inh: ADAM17 inhibitors, primary screen, biochemical, QFRET; Disintegrin and metalloproteinase domain-containing protein 17 (Homo sapiens), P78536; recombinant ADAM17, EDANS/DABCYL FRET peptide cleavage; inhibition, % at 6.95 µM; 370,000 compounds, 0.83% hits; AID 720648, 2013;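 active = inhibition above the mean of compounds lying between control limits plus 3 SD, set per campaign, cut at about 8.5% in these data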;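 also: 0% = DMSO-only wells as the low control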
GRIN3A LBD mod: binders of NR3A ligand-binding domain, primary screen, biophysical, differential scanning fluorimetry, uHTS; Tm shift relative to glycine control, % at 25 µM; NR3A LBD differential scanning fluorimetry, Tm shift; 0% = protein alone, 100% = glycine-bound protein; Glutamate receptor ionotropic, NMDA 3A (GRIN3A) ligand-binding domain; 340,000 compounds, 2.5% hits;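 active = melting temperature shift of at least 10% of the positive control shift, at one fixed dose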
proKLK7 act conf: proKLK7 zymogen activators, confirmation, biochemical, fluorescence intensity, triplicate | activation, % at 7 µM | shares compounds with KLK7 zymogen act | 3,200 compounds, 68% hits | purified proKLK7, EDANS-DABCYL substrate fluorescence; scaled: vehicle 0, mature enzyme 100;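 active = activation, as change over the incubation, above the mean of all tested compounds plus 3 SD, cut at about 13% in these data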
EDANS-DABCYL int: EDANS-DABCYL substrate optical interference, artefact control for kallikrein-7 zymogen activator project, biochemical, fluorescence intensity, high throughput; shares compounds with KLK7 zymogen act; no enzyme, 4 h; solvent 0%, active enzyme control 100%; activation, % at 7 µM; 3,200 compounds, 80% hits;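 active = activation above the all-compound mean plus 3 SD, ignoring values outside control-based bounds, cut at about 4.8% in these data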;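 also: value is the 4 h activation minus the activation read at time zero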
EDANS interf: EDANS fluorescence interference in dose response, no enzyme; shares compounds with KLK7 zymogen act; EDANS-DABCYL peptide fluorescence interference; EC50, µM; 250 compounds, 20% hits;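 active = compounds that raise the fluorescence signal in this interference counterscreen, with EC50 at or below 10 µM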;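 also: intact quenched peptide substrate alone read at 355 nm excitation and 520 nm emission; signal is fluorescence gain from T0 to T4 after four hours at room temperature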
* hit, by the source's call; i = inactive; nt = no result shown. An excerpt weighted towards active compounds, which were near 7% of everything screened.

SMILES | rCAG RNA binder | KLK7 zymogen act | AHR act | ADAM10 inh | ADAM17 inh | GRIN3A LBD mod | proKLK7 act conf | EDANS-DABCYL int | others
COc1ccc(OC)c(Nc2nc(-c3sc(N)nc3C)cs2)c1 | 26.0 | 0.1 | 46.2 | 4.5 | 0.3 | -19.9 | nt | nt
CCC(SC1=N/C(=C/c2ccccc2OC)C(=O)N1c1ccccc1)C(=O)Nc1cc(C)on1 (stereo not given) | 11.4 | 39.2* | 1.8 | 11.6 | 3.6 | -0.4 | -9.3 | -5.7
COc1ccc2cc(CN(CCCN3CCOCC3)Cc3nnnn3C3CCCC3)c(=O)[nH]c2c1 | 0.1 | 16.5* | 1.5 | -409.4 | -136.5 | 0.3 | 0.5 | 0.7
O=C(COC(=O)c1ccc(Sc2ncn[nH]2)c([N+](=O)[O-])c1)Nc1cccc(Cl)c1F | 20.8 | 0.1 | nt | 10.0 | 3.8 | nt | nt | nt
O=C(NN1C(=O)c2ccccc2NC12CCCCC2)c1ccccc1 | -2.2 | 2.7 | 2.9 | -137.1 | -46.9 | 0.2 | nt | nt
O=c1c2cc(N3CCOCC3)ccc2[nH]c(=S)n1Cc1ccco1 | 15.2 | 27.9* | 16.4 | -85.3 | -27.2 | -4.0 | 16.8* | 17.5*
CCCCn1c(N)c(N(CCOC)C(=O)COC(=O)c2ccccc2NCCO)c(=O)[nH]c1=O | 2.6 | 35.7* | nt | i | i | -1.1 | 18.9* | 21.7*
CC[C@]12c3[nH]c4cc(-c5ccco5)ccc4c3CCN1C(=O)[C@@H](CC(=O)NCCc1ccccn1)C[C@@H]2C(=O)N1CCN(C(=O)C2CC2)CC1 | 5.9 | 137.2* | nt | i | -180.4 | -4.0 | 103.8* | 123.8*
Cc1ccccc1NC(=O)Cn1nnc(C(=O)NCc2ccco2)c1N | 1.9 | 0.2 | 7.0 | 1.0 | -4.1 | -1.3 | nt | nt
CCOC(=O)c1[nH]c2ccc(OC)cc2c1NC(=O)CCN1CCCC(C)C1 (stereo not given) | -8.5 | 26.6* | 6.2 | -226.2 | -81.0 | -1.2 | 8.9 | 2.8
Cc1nc2c(c3c1[nH]c1ccccc13)C(O)CC(C)(C)C2 (stereo not given) | -4.3 | 34.1* | 7.8 | i | -477.4 | -2.0 | 41.3* | 40.2*
CCN(CC)c1ccc(CN(C(=O)c2cccs2)C2CCS(=O)(=O)C2)cc1 (stereo not given) | -4.0 | 0.5 | 2.2 | -18.8 | 1.0 | 0.7 | nt | nt
COc1ccc(C(=O)NCC2CCN(C(=O)C(=O)c3cc4ccccc4o3)CC2)cc1 | 5.0 | 0.1 | nt | -5.9 | -0.3 | nt | nt | nt
COC(=O)C[C@H]1C=C[C@H](NC(=O)c2cccc(F)c2)[C@@H](CO)O1 | -0.3 | 0.8 | nt | -11.2 | -5.7 | nt | nt | nt
COC(=O)C1=C(C)N(C)C(=NCc2cccc(C(F)(F)F)c2)NC1c1ccc(C(F)(F)F)cc1 (stereo not given) | 6.2 | -0.1 | nt | 3.0 | -0.9 | nt | nt | nt
Cc1ccc(C2=NCCn3c2c2ccc(C(F)(F)F)cc2[n+]3[O-])cc1 | -6.6 | 0.9 | 37.7 | -5.5 | 0.4 | -3.1 | nt | nt
CCOC(=O)c1cnc2cc3c(cn2c1=O)CCCC3 | 0.9 | 12.8* | -1.8 | i | i | -1.9 | 6.2 | 10.2*
CCCCN1CCN(C(=O)c2cn(C(C)c3ccccc3)nn2)CC1 (stereo not given) | -0.4 | -0.6 | nt | 2.8 | -0.9 | nt | nt | nt
Nc1ncnc2c1ncn2[C@@H]1O[C@H](C(=O)N[C@@H](CCc2ccccc2)C(=O)N2CCN(C(=O)N3CCOCC3)CC2)[C@@H](O)[C@H]1O | 1.8 | 0.2 | nt | 4.8 | -0.2 | nt | nt | nt
Cc1ccc2cc3cc(C(=O)NCCCN4CCCC4=O)oc3nc2c1 | -3.5 | 17.4* | 15.0 | i | i | -7.8 | 8.7 | 7.5*

Bioassay records (PubChem)
